# Screening results from PubChem BioAssay.
# Sampled rows, rich in hits. Any-hit rate of the full collection: about 4%.
# CF NFkB inh: inhibitors of PAF-induced NF-kB signaling, primary screen, cell-based, GFP fluorescence, uHTS. inhibition, % at 5 µM. AID 588850, 2011. actives 0.86% (n = 360,000). KKLEB NF-kB-GFP reporter, GFP fluorescence overnight;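 active means at least 50% inhibition at 5 µM, scaled per plate between neutral and stimulator controls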;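 further: PAF is a Pseudomonas aeruginosa culture filtrate used as stimulus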
# TROY NFkB inh: inhibitors of TROY-driven NF-kB signaling, primary screen, Q293 LMP1-TROYcd cells, NF-kB luciferase, uHTS; Q293 LMP1-TROYcd NF-kB luciferase reporter, 4 h; inhibition, % at 10 µM; actives 0.98% (n = 360,000); AID 1347056, 2019;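 active means compounds whose plate-normalised and pattern-corrected inhibition of the luciferase reporter signal at the single screening dose is 50% or more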
# HIF-2a inh: HIF-2a reporter inhibitors, primary screen, luminescence, 786-0 RCC cells; 786-0 RCC cells HIF-2a reporter, luciferase luminescence, overnight; inhibition, % at 18.8 µM; actives 0.72% (n = 360,000);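 active means inhibition of the luminescence signal of 40% or more relative to plate controls, in a single-dose primary screen at 18.75 µM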
# Peg3 prom inh: Peg3 promoter-driven luciferase inhibitors, primary screen, cell-based, HeLa, luciferase luminescence; actives 1.7% (n = 360,000); inhibition, % at 20 µM; HeLa PEG-Prom luciferase reporter, overnight;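 active means inhibition of at least 50% at 20 µM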
# KKLEB tox: cytotoxicity in KKLEB CF airway cells, primary screen, cytotoxicity control for CF NF-kB inhibitor project, cell-based, uHTS, fluorescence assay plates; actives 0.36% (n = 360,000); KKLEB CF airway cells viability, ATPlite luminescence, overnight; hits give low values; cells stimulated with P. aeruginosa culture filtrate; activity change (cytotoxicity), % at 5 µM;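 active means corrected activity change at or below -50% at 5 µM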
# TWEAK Fn14 block: inhibitors of TWEAK-Fn14 signaling, primary screen, luciferase reporter cells, uHTS | TWEAK-stimulated Fn14 reporter cells, luciferase luminescence, 8 h | inhibition, % at 10 µM | actives 2% (n = 360,000) | AID 1159606, 2016; in the data active means inhibition above about 50%
# Numbers stand for hits; . = inactive; / = no result given.
SMILES,CF NFkB inh,TROY NFkB inh,HIF-2a inh,Peg3 prom inh,KKLEB tox,TWEAK Fn14 block
CC(=O)c1c(C)[nH]c(C(=O)CSc2ncnc3sc(-c4ccccc4)cc23)c1C,.,.,.,.,.,64
O=c1c2ccccc2sn1-c1ccccc1F,.,.,.,.,.,.
Cc1ccc(NC(=O)CSc2nc3ccccc3c(=O)n2CCCN2CCCCC2)cc1C,.,.,.,55,.,.
CC(C)C[C@H]1CNC(=S)N1C[C@H]1CCCN1C[C@H](Cc1ccc(O)cc1)N1C[C@H](CC(C)C)N(CC2CCCCCC2)C1=S,.,.,.,.,.,.
CCOc1ccccc1NC(=O)c1cc(C(=O)c2cc(Br)ccc2O)coc1=N,.,59,.,.,.,.
CC(=O)C1=C(O)C(=O)N(CCC(=O)O)C1c1ccccc1Cl (configuration not stated),.,.,.,.,.,59
COc1ccccc1NC(=O)Nc1nc(CC(=O)N2CCN(c3ccccc3F)CC2)cs1,.,.,.,52.4,.,.
CCC(C)NS(=O)(=O)c1ccc(NC(=O)C(Sc2ccccc2)c2ccccc2)cc1 (configuration not stated),.,.,.,.,.,.
COc1ccc(/C=C(\C#N)C(=O)N2CCOCC2)cc1Br,.,.,.,.,.,.
CN1CCN(c2ccc(NC(=O)c3ccco3)cc2Cl)CC1,.,50,.,.,.,.
CCOC(=O)c1ccc(NC(=O)COc2ccccc2CNCCc2ccccc2)cc1,.,.,.,98,.,.
Cc1cccc(CN2C(=O)[C@@H]3Cc4c([nH]c5ccccc45)C(C)(C)N3C2=O)c1,.,.,.,.,.,.
Cc1ccc(NC2=C(NC(=O)c3ccccc3)C(=O)c3ccccc3C2=O)cc1Cl,.,.,.,.,.,.
CC12CCC(C(=O)Nc3ccccc3Cl)([C@H](Br)C1=O)C2(C)C (some centres not stated),.,.,.,.,.,.
Cc1ccc(S/C=C\C(=O)c2ccccc2)cc1,.,53.1,.,.,.,87.7
O=C(Nc1ccccc1Oc1ccccc1)c1cc([N+](=O)[O-])ccc1Cl,.,.,.,.,.,54
COc1ccc(CN2C(=O)C(C)=C(C)C2OC)cc1 (configuration not stated),.,.,.,.,.,90
OCC1CSC(=S)N1Cc1ccccc1 (configuration not stated),.,.,.,.,.,.
CCOc1ccccc1-c1nc(CN2CCN(C(=O)c3ccco3)CC2)c(C)o1,.,.,.,.,.,.
O=C(CCc1nc2ccccc2[nH]1)Nc1ccc2c(c1)OCCO2,.,.,.,.,.,.
Cn1c(=O)c2c(SCC(=O)N3CCCc4ccccc43)nc(CC(C)(C)C)nc2n(C)c1=O,.,.,53,.,.,.
Brc1ccc(-c2nc(N/N=C/c3cccnc3)c3ccccc3n2)cc1,.,.,.,.,-70,.
Cc1ccc(C(=O)CCC(=O)OCC(=O)Nc2cc(S(=O)(=O)N(C)C)ccc2C)cc1,.,.,.,.,.,.
O=C(CCCSc1nc(-c2ccco2)cc(C(F)(F)F)n1)NCC1CCCO1 (configuration not stated),.,/,.,.,.,71
COc1cccc(NC(=S)/C(=C(\[O-])c2ccc(OC(F)F)cc2)[n+]2ccccc2)c1,.,.,.,.,.,.
SMILES,CF NFkB inh,TROY NFkB inh,HIF-2a inh,Peg3 prom inh,KKLEB tox,TWEAK Fn14 block
COc1ccc(Nc2nc(NCc3cccs3)nc3ccsc23)cc1OC,.,.,.,.,.,54
CCOC(=O)N=Nc1c(O)n(CC(=O)OC)c2ccccc12,.,.,.,.,.,.
COc1ccc(CCNc2cc(N3CCN(C(=O)c4ccccc4F)CC3)ccc2[N+](=O)[O-])cc1OC,.,.,.,.,.,93.2
COc1ccc(CNC(=O)COC(=O)C2CC2C)cc1OC (configuration not stated),.,.,.,.,.,.
COc1ccc(N(C)S(=O)(=O)c2cccc(C(=O)NC3CCCCC3C)c2)cc1 (configuration not stated),.,.,.,102.3,.,.
O=C(O)COc1ccccc1/C=C1\C(=O)Nc2ccc(Br)cc21,.,.,.,.,.,.
CC1CCCC(NC(=O)NC(=O)CCl)C1C (configuration not stated),.,.,.,51,.,.
CCOC(=O)c1ccc(NC(=O)c2c(C)[nH]c(C(=O)OCC)c2C)cc1,.,.,.,.,.,.
CCOC(=O)c1ccc(NC(=O)c2nc[nH]c2C(=O)NCCCCCNC(=O)OC(C)(C)C)cc1,.,.,.,70,.,.
COc1ccc2[nH]c3c(N4CCc5ccccc5C4)ncnc3c2c1,.,69,.,.,.,92
O=C(CSc1nc2ccccc2o1)Nc1nc2ccc(Br)cc2s1,.,.,.,.,.,.
C=CCn1c(C)cc(-c2csc(NC(=O)C3CCN(c4ncnc5sc(C)c(C)c45)CC3)n2)c1C,.,.,.,.,.,.
O=C(O)c1ccc(/C=C2\COc3ccccc3C2=O)cc1,.,.,.,.,.,78
O=C(Nc1ccccc1C(=O)O)c1cccc(NC(=O)c2ccccc2Cl)c1,.,.,.,.,.,.
Cc1ccc2c(c1)[C@H]1[C@H](CO2)[C@H](c2ccccc2)[C@]2(C)C(=O)Nc3cc(F)ccc3C(=O)N12,.,.,.,68,.,.
C[C@@H]1CN([C@@H](C)CO)C(=O)c2cccc(NC(=O)C3CCCCC3)c2O[C@@H]1CN(C)Cc1ccc(Cl)c(Cl)c1,.,.,.,.,.,.
Cc1ccc(C)c(N2CCN(CCCNC(=O)Cn3cccc3C(=O)c3ccccc3C)CC2)c1,.,.,.,107.3,.,.
COc1ccc(NC(=O)C2C(c3ccccc3)C2(Cl)Cl)c(OC)c1 (configuration not stated),.,.,.,.,.,.
COc1cccc(CN(C)CC(=O)Nc2cccc(C(F)(F)F)c2)c1OC,.,.,.,.,.,74
C#CCOCCOCCOCCNc1nc(N2CCN(C(=O)[C@H](CCC(=O)O)n3cc([C@@H](N)CCCCN)nn3)CC2)nc(N2CCN(C(=O)[C@H](CCC(=O)O)n3cc([C@@H](N)CCCCN)nn3)CC2)n1,.,.,.,.,.,.
O=C1C(Cc2ccccc2)Nc2ncnc(N3CCc4ccccc4C3)c2N1Cc1ccc(Cl)cc1 (configuration not stated),.,.,.,51,.,.
COc1ccccc1NC(=O)C1CCCN1S(=O)(=O)c1cccc2nsnc12 (configuration not stated),.,.,.,.,.,.
Cc1ccc(Cl)cc1N1CCN(C(=O)c2ccc3nc[nH]c3c2)CC1,.,.,.,.,.,.
O=C(Nc1ccc2c(c1)OCCO2)C1CC1c1ccccc1 (configuration not stated),.,.,.,.,.,.
COc1ccccc1C1CCN(c2cc(O)ccc2[N+](=O)[O-])CC1,.,56.5,.,.,.,.
SMILES,CF NFkB inh,TROY NFkB inh,HIF-2a inh,Peg3 prom inh,KKLEB tox,TWEAK Fn14 block
COc1ccc2nc(-c3ccc(F)cc3)sc2c1,.,.,.,.,.,75
Cc1c(-c2cccc(Cl)c2)nc2ccccc2c1C(=O)OCC(=O)Nc1ccc2c(c1)OCO2,.,.,.,.,.,52
Cc1sc(NC(=O)CCCC(=O)O)c(C(N)=O)c1-c1ccccc1,.,.,77.8,.,.,52.5
COc1ccccc1CCNC(=O)CSc1ccc(-c2cccs2)nn1,.,.,.,.,.,.
CCC(=O)NC(c1ccc(C)cc1)c1cc(Cl)c2cccnc2c1O (configuration not stated),.,.,.,.,.,.
Oc1cccc2cc(Nc3ccccc3)cnc12,.,.,.,.,.,100
CCCNC(=O)c1ccc(N2CCC3(CC2)CC(c2cccc(Br)c2)=NO3)c(NC(=O)c2ccc(Cl)c([N+](=O)[O-])c2)c1,.,.,.,73,.,.
